# Reference: publication PMC7862700, “An all-to-all approach to the identification of sequence-specific readers for epigenetic DNA modifications on cytosine”
# What was measured:
# Assay in all cases: DAPPL (digital affinity profiling via proximity ligation, sequencing); 10 mM Tris-HCl pH 7.5, 50 mM NaCl, 1 mM DTT, 4% glycerol, room temperature, 30 min; GST-TFs on glutathione beads, 16-mer random dsDNA library, 0.1% formaldehyde crosslink after washing; high values mean tight binding
# FLI1 = target: T1, FLI1 (Homo sapiens, UniProt Q01543 1-452); details: protein: recombinant; tags: N-terminal GST; dsDNA, one strand shown
# T1 sequence: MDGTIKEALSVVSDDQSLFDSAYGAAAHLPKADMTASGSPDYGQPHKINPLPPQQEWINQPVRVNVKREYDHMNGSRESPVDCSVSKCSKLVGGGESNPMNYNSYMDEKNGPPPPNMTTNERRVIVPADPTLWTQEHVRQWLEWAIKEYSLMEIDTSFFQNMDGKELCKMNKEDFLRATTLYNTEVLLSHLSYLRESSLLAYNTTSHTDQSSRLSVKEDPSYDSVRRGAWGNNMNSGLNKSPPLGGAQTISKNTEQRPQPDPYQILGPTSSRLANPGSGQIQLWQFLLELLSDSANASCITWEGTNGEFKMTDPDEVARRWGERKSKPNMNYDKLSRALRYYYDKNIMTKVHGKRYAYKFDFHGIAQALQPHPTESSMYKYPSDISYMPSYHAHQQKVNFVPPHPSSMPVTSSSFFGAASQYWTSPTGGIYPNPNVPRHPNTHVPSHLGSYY
# Procedure, shortened: (§1)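 Beads coated with glutathione captured GST-fused human transcription factors that had been expressed in yeast, and the factors were then given DNA barcodes and pooled with a tag-only sample. The pools were incubated with 200 nmole of a random double-stranded 16-mer DNA library in Tris/NaCl/DTT/glycerol buffer for 30 min at room temperature, washed, crosslinked with 0.1% formaldehyde and proximity-ligated with BsaI/T4 ligase at 37 °C for 1 h. PCR amplification and Illumina NextSeq500 sequencing came last. Binding signal is each hexamer's read frequency for a factor divided by its frequency for the tag-only sample.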
# ELK1 = target: T2, ELK1 (Homo sapiens, UniProt P19419 1-428); details: protein: recombinant; tags: N-terminal GST; dsDNA, one strand shown
# T2 sequence: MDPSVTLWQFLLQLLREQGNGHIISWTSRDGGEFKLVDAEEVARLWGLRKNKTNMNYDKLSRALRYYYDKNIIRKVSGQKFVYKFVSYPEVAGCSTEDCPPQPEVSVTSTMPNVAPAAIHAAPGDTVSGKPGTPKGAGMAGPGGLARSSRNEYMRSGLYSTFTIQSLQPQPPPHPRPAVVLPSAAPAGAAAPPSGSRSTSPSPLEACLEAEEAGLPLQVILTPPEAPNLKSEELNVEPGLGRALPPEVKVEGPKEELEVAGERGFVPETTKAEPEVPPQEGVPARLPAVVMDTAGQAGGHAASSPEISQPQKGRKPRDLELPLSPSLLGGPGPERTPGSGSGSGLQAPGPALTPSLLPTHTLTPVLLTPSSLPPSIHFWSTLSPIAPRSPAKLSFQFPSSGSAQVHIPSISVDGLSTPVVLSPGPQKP
# Procedure, shortened: as §1
# GABPA = target: T3, GABPA (Homo sapiens, UniProt Q06546 1-454); details: protein: recombinant; tags: N-terminal GST; dsDNA, one strand shown
# T3 sequence: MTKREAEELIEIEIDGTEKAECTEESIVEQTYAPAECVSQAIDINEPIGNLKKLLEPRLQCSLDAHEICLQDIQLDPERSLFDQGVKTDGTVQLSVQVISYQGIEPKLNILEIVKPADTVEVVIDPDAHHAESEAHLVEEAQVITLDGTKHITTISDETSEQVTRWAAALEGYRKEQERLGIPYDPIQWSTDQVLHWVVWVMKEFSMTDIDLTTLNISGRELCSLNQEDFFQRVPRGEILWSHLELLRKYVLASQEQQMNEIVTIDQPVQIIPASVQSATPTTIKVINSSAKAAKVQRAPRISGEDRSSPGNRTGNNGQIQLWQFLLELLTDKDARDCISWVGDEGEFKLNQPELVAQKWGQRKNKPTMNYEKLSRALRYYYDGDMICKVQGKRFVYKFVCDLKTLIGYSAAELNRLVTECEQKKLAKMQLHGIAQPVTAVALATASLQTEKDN
# Procedure, shortened: as §1
# ERG = target: T4, ERG (Homo sapiens, UniProt P11308 1-479); details: protein: recombinant; tags: N-terminal GST; dsDNA, one strand shown
# T4 sequence: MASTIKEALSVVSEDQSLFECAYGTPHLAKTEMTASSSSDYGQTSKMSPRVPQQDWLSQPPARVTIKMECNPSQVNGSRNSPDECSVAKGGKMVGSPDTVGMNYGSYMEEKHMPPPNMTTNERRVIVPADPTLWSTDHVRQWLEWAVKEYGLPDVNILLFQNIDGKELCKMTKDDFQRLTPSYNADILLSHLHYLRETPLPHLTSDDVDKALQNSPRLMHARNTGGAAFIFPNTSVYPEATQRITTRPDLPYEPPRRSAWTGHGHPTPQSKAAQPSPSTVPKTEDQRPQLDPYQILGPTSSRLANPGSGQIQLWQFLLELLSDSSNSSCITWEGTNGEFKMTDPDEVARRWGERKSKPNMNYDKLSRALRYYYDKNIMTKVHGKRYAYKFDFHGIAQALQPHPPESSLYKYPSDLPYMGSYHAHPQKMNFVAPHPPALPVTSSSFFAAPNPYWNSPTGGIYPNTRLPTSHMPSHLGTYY
# Procedure, shortened: as §1
# ELF1 = ELF1 (Homo sapiens, UniProt P32519 1-619); details: protein: recombinant; tags: N-terminal GST; dsDNA, one strand shown
# Sequence of ELF1 (P32519 whole entry): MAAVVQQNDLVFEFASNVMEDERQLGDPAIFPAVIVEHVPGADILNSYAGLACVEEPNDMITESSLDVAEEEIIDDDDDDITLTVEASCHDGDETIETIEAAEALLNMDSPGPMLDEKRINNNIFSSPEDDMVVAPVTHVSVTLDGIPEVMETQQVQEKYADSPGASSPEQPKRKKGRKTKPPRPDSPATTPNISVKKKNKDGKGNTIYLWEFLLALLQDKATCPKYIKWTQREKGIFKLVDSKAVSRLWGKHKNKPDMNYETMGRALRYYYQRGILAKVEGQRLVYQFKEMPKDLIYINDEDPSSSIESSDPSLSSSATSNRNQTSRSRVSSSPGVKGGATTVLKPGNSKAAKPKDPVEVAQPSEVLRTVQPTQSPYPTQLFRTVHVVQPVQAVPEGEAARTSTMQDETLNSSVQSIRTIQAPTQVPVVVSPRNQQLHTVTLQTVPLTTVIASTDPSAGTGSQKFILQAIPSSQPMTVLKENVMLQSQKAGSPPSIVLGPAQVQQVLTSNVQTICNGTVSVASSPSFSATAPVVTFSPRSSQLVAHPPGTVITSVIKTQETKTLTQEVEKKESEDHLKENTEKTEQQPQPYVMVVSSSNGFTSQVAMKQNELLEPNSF
# Procedure, shortened: as §1
# EHF = target: T5, EHF (Homo sapiens, UniProt Q9NZC4 1-300); details: protein: recombinant; tags: N-terminal GST; dsDNA, one strand shown
# T5 sequence: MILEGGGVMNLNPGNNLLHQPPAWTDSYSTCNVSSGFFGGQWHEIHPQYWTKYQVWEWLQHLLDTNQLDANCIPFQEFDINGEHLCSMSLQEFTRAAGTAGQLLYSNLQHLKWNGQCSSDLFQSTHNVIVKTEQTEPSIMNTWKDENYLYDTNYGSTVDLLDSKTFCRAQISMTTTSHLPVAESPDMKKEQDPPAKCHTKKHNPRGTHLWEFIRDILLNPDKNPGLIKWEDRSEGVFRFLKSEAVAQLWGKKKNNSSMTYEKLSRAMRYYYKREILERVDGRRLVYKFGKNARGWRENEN
# Procedure, shortened: as §1
# SPI1 = SPI1 (Homo sapiens, UniProt P17947 1-270); details: protein: recombinant; tags: N-terminal GST; dsDNA, one strand shown
# Procedure, shortened: as §1
# SPIB = SPIB (Homo sapiens, UniProt Q01892 1-262); details: protein: recombinant; tags: N-terminal GST; dsDNA, one strand shown
# Sequence of SPIB (Q01892 whole entry): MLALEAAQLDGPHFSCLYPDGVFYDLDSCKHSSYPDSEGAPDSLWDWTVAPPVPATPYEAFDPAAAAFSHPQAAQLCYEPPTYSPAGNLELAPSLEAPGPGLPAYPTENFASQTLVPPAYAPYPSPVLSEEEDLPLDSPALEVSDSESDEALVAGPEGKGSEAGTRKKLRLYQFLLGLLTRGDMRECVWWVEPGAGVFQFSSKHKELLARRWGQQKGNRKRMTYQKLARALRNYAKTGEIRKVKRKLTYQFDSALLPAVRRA
# Procedure, shortened: as §1
# ELK3 = target: T6, ELK3 (Homo sapiens, UniProt P41970 1-407); details: protein: recombinant; tags: N-terminal GST; dsDNA, one strand shown
# T6 sequence: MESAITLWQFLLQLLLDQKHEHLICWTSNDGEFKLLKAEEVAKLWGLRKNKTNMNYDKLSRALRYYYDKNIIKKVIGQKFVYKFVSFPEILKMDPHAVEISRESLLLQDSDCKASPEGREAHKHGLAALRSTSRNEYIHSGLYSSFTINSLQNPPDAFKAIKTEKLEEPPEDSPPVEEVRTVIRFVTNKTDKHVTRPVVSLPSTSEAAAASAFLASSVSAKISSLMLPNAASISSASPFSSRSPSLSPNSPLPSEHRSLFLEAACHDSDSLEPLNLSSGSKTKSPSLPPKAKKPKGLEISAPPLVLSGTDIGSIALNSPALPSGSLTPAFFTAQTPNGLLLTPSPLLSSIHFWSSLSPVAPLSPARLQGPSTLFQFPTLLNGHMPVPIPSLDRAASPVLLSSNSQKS
# Procedure, shortened: as §1
# FEV = target: T7, FEV (Homo sapiens, UniProt Q99581 1-238); details: protein: recombinant; tags: N-terminal GST; dsDNA, one strand shown
# T7 sequence: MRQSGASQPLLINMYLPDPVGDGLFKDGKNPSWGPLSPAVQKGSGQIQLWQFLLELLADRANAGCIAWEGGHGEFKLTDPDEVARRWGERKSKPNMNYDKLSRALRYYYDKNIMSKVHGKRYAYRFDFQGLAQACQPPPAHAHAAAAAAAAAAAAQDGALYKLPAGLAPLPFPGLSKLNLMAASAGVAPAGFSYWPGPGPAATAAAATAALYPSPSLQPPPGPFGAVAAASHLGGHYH
# Procedure, shortened: as §1
# ETV5 = ETV5 (Homo sapiens, UniProt P41161 1-510); details: protein: recombinant; tags: N-terminal GST; dsDNA, one strand shown
# Sequence of ETV5 (P41161 whole entry): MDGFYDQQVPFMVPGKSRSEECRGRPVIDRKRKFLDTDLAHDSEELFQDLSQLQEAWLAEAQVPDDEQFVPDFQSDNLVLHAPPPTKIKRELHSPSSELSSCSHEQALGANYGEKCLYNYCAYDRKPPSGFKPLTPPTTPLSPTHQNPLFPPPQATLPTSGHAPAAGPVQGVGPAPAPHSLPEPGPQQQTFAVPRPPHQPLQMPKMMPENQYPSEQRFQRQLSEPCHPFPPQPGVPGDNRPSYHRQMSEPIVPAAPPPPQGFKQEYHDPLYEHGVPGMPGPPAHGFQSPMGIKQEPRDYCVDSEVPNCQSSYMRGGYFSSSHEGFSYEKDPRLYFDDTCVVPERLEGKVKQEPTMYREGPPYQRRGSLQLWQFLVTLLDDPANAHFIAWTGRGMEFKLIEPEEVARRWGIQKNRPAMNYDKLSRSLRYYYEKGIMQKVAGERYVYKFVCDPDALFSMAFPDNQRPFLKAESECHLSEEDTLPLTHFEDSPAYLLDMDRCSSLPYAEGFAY
# Procedure, shortened: as §1
# HSF1 = HSF1 (Homo sapiens, UniProt Q00613 1-529); details: protein: recombinant; tags: N-terminal GST; chain copies: 3; dsDNA, one strand shown
# Sequence of HSF1 (Q00613 whole entry): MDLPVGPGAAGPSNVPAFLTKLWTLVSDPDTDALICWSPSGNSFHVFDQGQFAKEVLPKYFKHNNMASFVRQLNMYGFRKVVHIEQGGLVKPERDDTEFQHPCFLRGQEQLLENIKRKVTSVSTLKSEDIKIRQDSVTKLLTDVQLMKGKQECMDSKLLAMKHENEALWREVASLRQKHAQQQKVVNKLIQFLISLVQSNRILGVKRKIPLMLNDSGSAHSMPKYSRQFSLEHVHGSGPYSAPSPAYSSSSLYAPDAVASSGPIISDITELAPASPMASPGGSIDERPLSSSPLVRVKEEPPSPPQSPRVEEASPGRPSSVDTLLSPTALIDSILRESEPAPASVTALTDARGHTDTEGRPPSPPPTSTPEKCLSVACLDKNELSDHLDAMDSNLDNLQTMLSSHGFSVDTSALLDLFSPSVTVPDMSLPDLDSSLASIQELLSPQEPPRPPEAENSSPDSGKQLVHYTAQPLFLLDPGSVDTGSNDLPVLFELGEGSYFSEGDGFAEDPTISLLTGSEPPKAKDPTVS
# Procedure, shortened: as §1
# SPIC = target: T8, SPIC (Homo sapiens, UniProt Q8N5J4 1-248); details: protein: recombinant; tags: N-terminal GST; dsDNA, one strand shown
# T8 sequence: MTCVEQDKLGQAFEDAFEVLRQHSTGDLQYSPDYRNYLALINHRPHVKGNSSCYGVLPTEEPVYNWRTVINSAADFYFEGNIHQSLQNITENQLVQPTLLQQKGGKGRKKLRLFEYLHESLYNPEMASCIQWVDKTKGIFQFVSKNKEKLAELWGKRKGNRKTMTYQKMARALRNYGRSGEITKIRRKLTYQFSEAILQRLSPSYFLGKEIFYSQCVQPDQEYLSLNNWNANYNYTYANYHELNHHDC
# Procedure, shortened: as §1
# ELF4 = ELF4 (Homo sapiens, UniProt Q99607 1-663); details: protein: recombinant; tags: N-terminal GST; dsDNA, one strand shown
# Sequence of ELF4 (Q99607 whole entry): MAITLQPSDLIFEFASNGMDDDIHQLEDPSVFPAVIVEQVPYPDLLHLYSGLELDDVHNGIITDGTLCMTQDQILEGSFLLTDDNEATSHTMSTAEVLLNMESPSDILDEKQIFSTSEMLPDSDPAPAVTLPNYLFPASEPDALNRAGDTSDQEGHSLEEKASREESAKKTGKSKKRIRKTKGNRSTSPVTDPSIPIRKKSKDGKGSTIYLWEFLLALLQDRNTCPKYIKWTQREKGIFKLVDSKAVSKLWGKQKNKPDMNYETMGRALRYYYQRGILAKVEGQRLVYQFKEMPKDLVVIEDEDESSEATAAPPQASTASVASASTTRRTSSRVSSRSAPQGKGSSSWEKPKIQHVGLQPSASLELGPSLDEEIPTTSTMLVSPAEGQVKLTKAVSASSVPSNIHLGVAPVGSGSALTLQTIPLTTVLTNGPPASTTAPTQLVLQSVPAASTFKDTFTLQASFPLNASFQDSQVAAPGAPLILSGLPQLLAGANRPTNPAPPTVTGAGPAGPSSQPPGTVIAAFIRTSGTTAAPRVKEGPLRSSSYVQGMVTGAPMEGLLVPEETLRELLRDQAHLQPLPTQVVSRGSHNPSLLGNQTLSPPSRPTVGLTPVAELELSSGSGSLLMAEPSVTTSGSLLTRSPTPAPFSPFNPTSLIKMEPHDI
# Procedure, shortened: as §1
# ELK4 = target: T9, ELK4 (Homo sapiens, UniProt P28324-2 1-405); details: protein: recombinant; tags: N-terminal GST; dsDNA, one strand shown
# T9 sequence: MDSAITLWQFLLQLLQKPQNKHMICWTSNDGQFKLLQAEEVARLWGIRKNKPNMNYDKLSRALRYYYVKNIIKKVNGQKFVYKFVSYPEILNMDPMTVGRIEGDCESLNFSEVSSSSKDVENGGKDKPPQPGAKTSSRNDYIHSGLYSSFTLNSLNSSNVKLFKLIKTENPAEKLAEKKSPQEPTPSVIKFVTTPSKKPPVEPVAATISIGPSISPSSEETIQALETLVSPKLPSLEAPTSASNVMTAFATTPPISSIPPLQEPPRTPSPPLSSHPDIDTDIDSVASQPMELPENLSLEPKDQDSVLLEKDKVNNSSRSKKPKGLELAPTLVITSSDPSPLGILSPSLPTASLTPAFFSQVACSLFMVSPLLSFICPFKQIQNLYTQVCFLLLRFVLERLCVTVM
# Procedure, shortened: as §1
# ETV2 = target: T10, ETV2 (Homo sapiens, UniProt O00321 1-342); details: protein: recombinant; tags: N-terminal GST; dsDNA, one strand shown
# T10 sequence: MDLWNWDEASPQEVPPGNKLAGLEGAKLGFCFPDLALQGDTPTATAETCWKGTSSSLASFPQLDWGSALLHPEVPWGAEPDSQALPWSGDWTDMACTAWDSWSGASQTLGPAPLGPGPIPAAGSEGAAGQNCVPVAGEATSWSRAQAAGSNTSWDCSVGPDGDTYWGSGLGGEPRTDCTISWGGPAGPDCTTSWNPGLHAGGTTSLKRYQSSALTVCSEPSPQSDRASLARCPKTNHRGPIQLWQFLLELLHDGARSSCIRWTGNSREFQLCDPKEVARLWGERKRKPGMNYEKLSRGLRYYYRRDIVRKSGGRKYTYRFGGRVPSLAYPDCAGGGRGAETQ
# Procedure, shortened: as §1
# ELF3 = target: T11, ELF3 (Homo sapiens, UniProt P78545 1-371); details: protein: recombinant; tags: N-terminal GST; dsDNA, one strand shown
# T11 sequence: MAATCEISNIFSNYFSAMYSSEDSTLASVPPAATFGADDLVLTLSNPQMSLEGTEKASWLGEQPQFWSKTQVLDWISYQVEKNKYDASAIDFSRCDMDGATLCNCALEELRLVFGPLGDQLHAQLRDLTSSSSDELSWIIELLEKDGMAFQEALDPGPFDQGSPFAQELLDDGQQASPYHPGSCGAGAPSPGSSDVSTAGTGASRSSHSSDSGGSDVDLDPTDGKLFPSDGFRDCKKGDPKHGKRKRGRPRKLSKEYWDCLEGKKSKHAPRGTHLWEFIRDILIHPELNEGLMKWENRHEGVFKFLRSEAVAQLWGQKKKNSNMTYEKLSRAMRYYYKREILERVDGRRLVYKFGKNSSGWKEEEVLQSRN
# Procedure, shortened: as §1
# CRX = CRX (Homo sapiens, UniProt O43186 1-299); details: protein: recombinant; tags: N-terminal GST; dsDNA, one strand shown
# Sequence of CRX (O43186 whole entry): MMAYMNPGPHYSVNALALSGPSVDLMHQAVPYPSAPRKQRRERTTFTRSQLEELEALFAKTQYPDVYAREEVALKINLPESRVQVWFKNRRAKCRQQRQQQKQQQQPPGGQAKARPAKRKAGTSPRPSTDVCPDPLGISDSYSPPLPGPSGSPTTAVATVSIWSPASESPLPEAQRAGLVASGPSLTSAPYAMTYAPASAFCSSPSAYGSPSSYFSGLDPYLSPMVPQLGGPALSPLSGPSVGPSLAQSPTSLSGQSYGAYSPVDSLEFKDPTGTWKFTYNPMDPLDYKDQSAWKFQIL
# Procedure, shortened: as §1
# ETV1 = ETV1 (Homo sapiens, UniProt P50549 1-477); details: protein: recombinant; tags: N-terminal GST; dsDNA, one strand shown
# Sequence of ETV1 (P50549 whole entry): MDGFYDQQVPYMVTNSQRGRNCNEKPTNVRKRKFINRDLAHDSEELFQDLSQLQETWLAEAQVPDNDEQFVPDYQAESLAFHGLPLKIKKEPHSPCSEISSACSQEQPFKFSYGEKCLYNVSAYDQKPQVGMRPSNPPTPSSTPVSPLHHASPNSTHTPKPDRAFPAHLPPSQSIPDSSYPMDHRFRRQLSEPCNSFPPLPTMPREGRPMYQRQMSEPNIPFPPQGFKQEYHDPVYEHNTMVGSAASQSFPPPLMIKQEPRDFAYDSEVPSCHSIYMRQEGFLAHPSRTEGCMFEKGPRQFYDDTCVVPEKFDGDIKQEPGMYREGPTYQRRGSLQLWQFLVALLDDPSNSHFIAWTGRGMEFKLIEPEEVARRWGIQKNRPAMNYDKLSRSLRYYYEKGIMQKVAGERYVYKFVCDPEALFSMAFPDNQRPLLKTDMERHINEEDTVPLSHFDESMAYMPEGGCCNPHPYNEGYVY
# Procedure, shortened: as §1
sequence,measurement,setting,value
AGCATT,binding signal,FLI1,"1.12 fold enrichment (6-mer frequency, TF over GST control)"
same,binding signal,ELK1,"1.13 fold enrichment (6-mer frequency, TF over GST control)"
same,binding signal,GABPA,"1.11 fold enrichment (6-mer frequency, TF over GST control)"
same,binding signal,ERG,"1.09 fold enrichment (6-mer frequency, TF over GST control)"
same,binding signal,ELF1,"1.1 fold enrichment (6-mer frequency, TF over GST control)"
same,binding signal,EHF,"1.08 fold enrichment (6-mer frequency, TF over GST control)"
same,binding signal,SPI1,"1.03 fold enrichment (6-mer frequency, TF over GST control)"
same,binding signal,SPIB,"1.05 fold enrichment (6-mer frequency, TF over GST control)"
same,binding signal,ELK3,"1.07 fold enrichment (6-mer frequency, TF over GST control)"
same,binding signal,FEV,"1.11 fold enrichment (6-mer frequency, TF over GST control)"
same,binding signal,ETV5,"1.03 fold enrichment (6-mer frequency, TF over GST control)"
same,binding signal,HSF1,"1.2 fold enrichment (6-mer frequency, TF over GST control)"
same,binding signal,SPIC,"1.03 fold enrichment (6-mer frequency, TF over GST control)"
same,binding signal,ELF4,"1.11 fold enrichment (6-mer frequency, TF over GST control)"
same,binding signal,ELK4,"1.08 fold enrichment (6-mer frequency, TF over GST control)"
same,binding signal,ETV2,"1.06 fold enrichment (6-mer frequency, TF over GST control)"
same,binding signal,ELF3,"1.22 fold enrichment (6-mer frequency, TF over GST control)"
same,binding signal,CRX,"1.32 fold enrichment (6-mer frequency, TF over GST control)"
same,binding signal,ETV1,"1.13 fold enrichment (6-mer frequency, TF over GST control)"
